The target in the first test is MIER1. Nature of the test: pooled miR-30 sensor sort-seq; sequence = guide strand. The following applies: shRNA.
TATAATCTTCATCTTCTTCAGA displayed a sensor-assay potency score (higher = more potent) of -0.137. On the same count and under the same terms, the result for TACTGTTTGATGCAGTTGGGGG reads -0.856. Still for that read-out and setting: the result for TTCTTCTTTCCAAATCGTGTTT reads -0.957. Same read-out and setting: the result for TTAATCTTCTCAATGCTTCTTC reads 0.934; that for TATAATCACTTTATCTTCTGGT, 0.758; that for AATTTCTACACTCTTCCTCTGT, 0.0886.

Take TTCGTCTAGAAGACGATCCATG: the sensor-assay potency score (higher = more potent) is -1.5. The same measure, in the same setting: in the case of TTAATATTTCACCTGGTCCATT it was -1.02; in that of TTATCTTCTGGTAAGTACTCAG, -0.171. In the case of TTGTGATGGATCATCATTGGAA, the sensor-assay potency score (higher = more potent) is -0.466. Same read-out and setting: in the case of ATCATCAAAATCATGAACCAGC it was -0.377; in that of TAGTCGAACAGTACTACCATAA, -1.32.

In the next test the target is MIOX. Described as above. The following applies: shRNA.
Turning to TTTTCTTGTAGGAGAAGCCCCC, the sensor-assay potency score (higher = more potent) was -0.0971. Same read-out and setting: the result for TCTGGGTCCACATCAGGTCGGT reads -0.363. The same measure, in the same setting: the result for TACATCCCGAGCTCTGTGCTGT reads -0.811; that for TTGTTAAACTTCATCACCTGGT, -0.0605. Same read-out and setting: in the case of TGCATGAGCTTGTAGGTGGTGA it was -0.613; in that of TTGGGGAAATCTACGTCCGGGT, -0.845.

The sequence TTGTAGGTGGTGAAGACACGGT showed a sensor-assay potency score (higher = more potent) of -0.626. On the same count and under the same terms, in the case of TCCATGACTGTCATTTTCTTGT it was -1.1; in that of TGTGCTGTATCGAGGATCCTGG, -0.757. The same measure, in the same setting: in the case of TTGGTGTAGAGGTCGAACTTGT it was -0.568; in that of TCGAACTTGTTGAACTCCCGCA, -0.101. Regarding TTCTTGTAGGAGAAGCCCCCAA, the sensor-assay potency score (higher = more potent) is -0.777.

The next test has as its target MIP. The test is described as above. The following applies: shRNA.
Sequence TCAGAAATACTCTTGAGCCGGG registered a sensor-assay potency score (higher = more potent) of 0.442. The same measure, in the same setting: the result for TTGTCCATTGGAGACATCGGGT reads -0.903; that for TGAGGACAGACAGTCTCTCAGA, -1.25; that for TTCCTCGGACAGCAGGTGGGGT, -1.18. For the sequence TCTCTCAGAAATACTCTTGAGC, the sensor-assay potency score (higher = more potent) is -0.614.

In turn, TTCAGTTCAACAGGTTCCCCTG gave a sensor-assay potency score (higher = more potent) of -0.987. Consider TGAGTGCTAGGTTTCCTCGGAC, for which the sensor-assay potency score (higher = more potent) was -0.712. On the same count and under the same terms, the result for TCGTATGTGGCAAAGATGCAGA reads -0.993. TTGAGTGCTAGGTTTCCTCGGA returned a sensor-assay potency score (higher = more potent) of -0.0163. The same measure, in the same setting: in the case of TAGGTTTCCTCGGACAGCAGGT it was -0.243; in that of TGTCCATTGGAGACATCGGGTT, -1.24; in that of TAACGCTATACAGCACAGCGGC, -1.18.

In another test the target is MIS12. The test is described as above. The conditions noted are these: shRNA.
The sequence TTTATCTTCAGGAAGCAAGATG displayed a sensor-assay potency score (higher = more potent) of -0.586. The same measure, in the same setting: the result for TTAGTACATAATTCAGTCTTGT reads -0.329; that for TTCAGTCTTGTACTTCTCCTGT, 0.0481; that for TAATTCTGCAAGAAGGGCCTGC, 0.0971.

Values taken from the OligoGym collection.
Also: reference of the scale not given here.
